Bioassay records deposited in PubChem BioAssay by National Center for Advancing Translational Sciences (NCATS).
Most compounds without a hit are left out; they make up all but 10% or so of the library.
BAZ2B inh = qHTS Assay for Inhibitors of BAZ2B | AlphaScreen BAZ2B-H3K14Ac peptide displacement | hit rate 4.4% among 360,000 | AID 504333, 2011 | Potency, µM (doses to about 114 µM), inactives show at the top dose activity change, negative = inhibition, actives largely listed as inhibitors; note: potency is the fitted concentration of half-maximal effect; % is set by controls: 0 for no effect and ±100 for the full control effect; nearly all actives have a fitted effect of over 60% in size
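In this displacement format the biotinylated H3(5-23) peptide acetylated at Lys14 serves as ligand at 50 nM, with BAZ2B at 50 nM in PBS pH 7.4 containing 0.01% Tween-20. Donor and acceptor beads are 10 ug/mL final.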
Six1-Eya2 blk = qHTS Assay for Inhibitors of the Six1/Eya2 Interaction; Homeobox protein SIX1 (Homo sapiens) + Protein phosphatase EYA2 (Homo sapiens), …; AlphaScreen GST-Six1/His-Eya2 binding, biochemical; stronger effect = lower value; activity change, % (test concentration not listed); hit rate 0.56% among 360,000; AID 651725, 2012; in the data active = activity change below about -65%; inconclusive = mostly about -30% to -63%; note: % is set by controls: 0 for no effect and ±100 for the full control effect
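GST-Six1 + His-Eya2 (5X stock: 250/500 nM); Tris pH 8.0, 300 mM NaCl, 0.05% BSA, 0.02% Tween 20; GSH donor/Ni acceptor beads; 1 h 37 °C dark; AlphaScreen readout.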
HP1b binding inh = HTS for Inhibitors of HP1-beta Chromodomain Interactions with Methylated Histone Tails. Potency, µM (top dose mostly 114 µM), without a hit: top-dose activity change, negative = inhibition, actives largely listed as inhibitors. AID 540317, 2011. AlphaScreen HP1-beta / biotin-H3K9me3 peptide binding. hit rate 0.56% among 390,000; note: potency is the fitted concentration of half-maximal effect; nearly all actives have a fitted effect of over 70% in size
Target sequence (P83916 whole entry, looked up): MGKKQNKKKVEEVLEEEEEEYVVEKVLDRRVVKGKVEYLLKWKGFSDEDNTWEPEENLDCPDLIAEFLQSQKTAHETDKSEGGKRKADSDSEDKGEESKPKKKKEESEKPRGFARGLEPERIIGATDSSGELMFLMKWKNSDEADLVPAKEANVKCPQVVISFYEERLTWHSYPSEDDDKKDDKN
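HP1-beta protein (50 nM final) preincubated 30 min at room temperature with biotinylated H3(1-18)K9me3 peptide (50 nM) in PBS pH 7.4, 0.01% Tween-20, then compound added for 30 min. AlphaScreen streptavidin donor/nickel chelate acceptor beads (10 ug/mL final), 30 min dark, luminescence read.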
CtBP-E1A inh = qHTS Assay for Inhibitors of the CtBP/E1A Interaction; AlphaScreen GST-E1A/His-CtBP binding, 1536-well; stronger effect = lower value; activity change, % (test concentration not listed); hit rate 0.49% among 340,000; in the data active = activity change below about -65%; inconclusive = mostly about -30% to -63%; note: % is set by controls: 0 for no effect and ±100 for the full control effect
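AlphaScreen with 125 nM GST-E1A and 125 nM His-CtBP (5X stocks) in Tris pH 8.0, 300 mM NaCl, BSA, Tween 20, TCEP. Compounds preincubated 2 h at 37 deg C, then glutathione donor/nickel acceptor beads added for 1 h at 37 deg C in dark.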
JMJD2A Tudor = qHTS Assay for Inhibitors of JMJD2A-Tudor Domain; Potency, µM (highest dose often 114 µM), without a hit: at the highest dose activity change, negative = inhibition, hits mostly inhibitors; AlphaScreen JMJD2A-Tudor / H3K4me3 peptide binding; hit rate 4.4% among 390,000; Lysine-specific demethylase 4A (Homo sapiens), O75164; note: potency is the fitted concentration of half-maximal effect; % is set by controls: 0 for no effect and ±100 for the full control effect; nearly all actives have a fitted effect of over 50% in size
G9a block = qHTS Assay for Inhibitors of Histone Lysine Methyltransferase G9a | hit rate 8.8% among 350,000 | Potency, µM (doses to about 102 µM), for the others: at the highest dose activity, negative = inhibition, hits mostly inhibitors | AID 504332, 2011 | G9a H3K9 monomethylation, AlphaScreen, 2 h; note: potency is the fitted concentration of half-maximal effect; % is set by controls: 0 for no effect and ±100 for the full control effect; nearly all actives have a fitted effect of over 75% in size
Target sequence (Q96KQ7 913-1193 limits assumed): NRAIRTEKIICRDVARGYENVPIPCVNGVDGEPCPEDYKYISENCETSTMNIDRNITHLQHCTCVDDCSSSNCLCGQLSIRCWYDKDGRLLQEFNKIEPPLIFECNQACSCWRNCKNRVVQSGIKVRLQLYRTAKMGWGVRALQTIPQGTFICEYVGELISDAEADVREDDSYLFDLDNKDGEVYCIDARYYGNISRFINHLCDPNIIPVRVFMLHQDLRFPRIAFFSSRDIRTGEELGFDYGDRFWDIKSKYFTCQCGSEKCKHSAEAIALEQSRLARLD
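Enzyme 20 nM + cpd, 15 min RT; add b-H3K9 pep 500 nM / SAM 20 uM; 2 h RT; anti-H3K9me1 Ab 0.5 ug/mL + SA donor / anti-rabbit acceptor beads 20 ug/mL each, 10 min; AlphaScreen read.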
* marks the source's active call; other numbers are inactive results; ? = inconclusive; / = no result shown; ! = not active in a repeat; [ ] = dose if it differs, or a comment. Unless noted, calls come from the whole dose curve; as a rule, active = well fitted inhibition curve with a large enough effect; inconclusive = small, poorly fitted or top-dose-only effect; inactive = no such curve, though single readings can be large or run the other way.

SMILES | BAZ2B inh | Six1-Eya2 blk | HP1b binding inh | CtBP-E1A inh | JMJD2A Tudor | G9a block
CC1(C)OC2C(CO)OC(n3cnc4c(=S)nc(N)[nH]c43)C2O1 (centres undefined) | / | 1.8 | / | 2.1 | / | /
CCCn1nc(C(=O)Nc2ccc3nc(N4CCOCC4)sc3c2)ccc1=O | -7.2% | 9.5 | 11.2% | -18.2 | -13.8% | 50.1µM*
CO/N=C(\C(=O)N[C@@H]1C(=O)N2C(C(=O)O)=C(CSc3nc(=O)c(O)nn3C)CSC12)c1csc(N)n1 (some centres undefined) | / | / | / | / | / | 28.2µM*!
CCC(Oc1ccccc1)C(=O)Nc1ccc2oc(-c3ccc(OC)cc3)nc2c1 (centres undefined) | -2.7% | / | 77.8% | / | -3.3% | 21.3%[59 µM]
COc1ccc(N2CCN(c3cc(C)c4ccc(C)cc4n3)CC2)cc1 | -38.5% | ? | ? | -1.7 | ? | 8.91µM*
O=C(CN1CC[n+]2c(-c3cccs3)csc21)c1ccc(-c2ccccc2)cc1 | -27.7% | -18.8 | 14.5% | 3.5 | -24.1% | /
Cc1cccc(NC(=O)Nc2cccs2)c1C | -4.3% | / | 8.3% | / | -14.5% | 1µM*
COc1ccccc1NS(=O)(=O)c1cc(NC(=O)CCC2CCCC2)ccc1N1CCOCC1 | ? | 4.6 | 36.2% | 7.1 | -14.8% | 1.41µM*
CCN(Cc1ccccc1)S(=O)(=O)c1cc(Br)cc2c1N(C(=O)C1CC1)CC2 | 4.5% | / | 15.8% | / | -18.8% | -4.0%[59 µM]
Nc1c(C(=O)Nc2ccc(C(=O)O)cc2)sc2nc3c(cc12)CCCC3 | -0.1% | / | 50.6% | / | 13.8% | ?
COc1ccc(Nc2nc3c(C)cccn3c(=O)c2C=O)cc1 | 2.4% | 0.9 | 19.9% | -3.0 | -0.7% | 73.2%
O=C(CSc1ncn[nH]1)NNC(=O)c1ccccc1 | 4.6% | -5.6 | 37.3% | 7.7 | 7.94µM* | 8.9%[0.501 µM]
COc1ccc(NC(=O)c2cc(-c3ccc(C)o3)nc3ccccc23)c(OC)c1 | / | -2.4 | 14.4% | / | ? | /
Cc1nc(C)c(N)c(=O)[nH]1 | -27.6% | 6.9 | 28.6% | / | -9.0%[11.4 µM] | 50.1µM*
O=C1/C(=C\c2ccc(Br)o2)SC(=Nc2ccccc2)N1c1ccccc1 | 8.91µM* | ? | -31.8% | ? | 25.1µM* | 39.8µM*
Cc1nnc(NC(=O)c2ccco2)s1 | 10.1% | -19.9 | 21.4% | 1.1 | -13.2% | -4.0%
CCN1CCCC1CNC(=O)c1ccc(Sc2ccc(F)cc2)c([N+](=O)[O-])c1 (centres undefined) | ? | -1.6 | 4.9% | 1.2 | -23.4% | ?
O=C(NC1CCCN(Cc2ccc(Cl)cc2)C1)C1CCC1 (centres undefined) | -15.7% | 3.4 | 21.5% | -7.0 | -4.1% | 28.9%
COc1ccc(N2CCN(c3cc(C)c4ccc(O)cc4n3)CC2)cc1 | 44.7µM* | -25.3 | 15.8% | -3.6 | ? | ?
COc1cc(NC(=O)COc2ccc(Cl)cc2)ccc1NC(=O)C(C)C | -16.2% | 0.3 | 3.6% | 0.5 | -10.7% | 25.1µM*
c1ccc(Nc2cccc(Nc3ccccc3)c2)cc1 | 12.6µM* | -29.3 | 39.8µM* | -6.0 | 31.6µM* | 15.8µM*
CCOc1ccc(Nc2c(S(=O)(=O)c3ccccc3)cnc3ccc(CC)cc23)cc1 | -28.1% | / | 37.0% | / | -12.4% | 1.6%[59 µM]
COc1cccc2cc(-c3nc4sc(C(=O)Nc5ccc(F)cc5F)c(C)c4c(=O)[nH]3)c(=O)oc12 | -16.3% | / | 46.0% | / | -20.1% | -1.1%[59 µM]
COc1cccc(-c2nn(-c3ccccc3)cc2CN(C)Cc2ccon2)c1 | 8.5% | 25.8 | 100.8% | / | 5.5% | 41.7%
O=S(=O)(c1ccc(NC(=S)NCc2ccco2)cc1)N1CCCCC1 | -38.4% | -18.3 | -7.1% | -8.1 | -31.0% | 56.2µM*
